Shown are actives, neighbours in structure and some others; about 2.3% of the full set was active somewhere.
TAG inh = reduces triacylglycerol accumulation in H9c2 cells | Nile Red lipid (TAG) fluorescence; cells loaded with 200 µM oleic acid | inhibition, % at 12.5 µM | 230,000 tested, 0.66% active;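 active = pattern-corrected inhibition of lipid staining of at least 50% with the nuclear-stain viability signal not falling by more than 50%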
697 NFkB inh = inhibitors of the PMA/ionomycin-induced NF-kB reporter in 697 B cells. inhibition, % at 4 µM. 697 B-cell NF-kB luciferase reporter, 16 h. 330,000 tested, 0.33% active; in the data active = inhibition above about 35%
Gli-Sufu antag = Gli-Sufu pathway antagonism. Sufu-KO-LIGHT fibroblasts, Gli luciferase reporter luminescence. inhibition, % at 5 µM. 340,000 tested, 0.74% active. AID 588413;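 active = inhibition above about 55%, limit read from the data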
aSyn 5UTR inh = MLPCN primary screen, SNCA 5' untranslated region; alpha-synuclein 5'UTR reporter, inhibitor activity; inhibition, % (tested at 7.5 µM); 300,000 tested, 0.82% active; in the data active = inhibition above about 60%; inconclusive = no clear call, values can overlap the other calls;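 note: H4 neuroglioblastoma cells stably carrying SNCA 5'UTR luciferase fusion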
Jurkat NFkB inh = inhibitors of the PMA/ionomycin-induced NF-kB reporter in Jurkat cells; 330,000 tested, 0.53% active; PMA/ionomycin-induced NF-kB luciferase reporter, luminescence; AID 435003; inhibition, % at 4 µM; in the data active = inhibition above about 50%
Shn3 inh set2 = inhibitors of Schnurri-3 3'UTR reporter in osteoblasts. Clone20 osteoblast Shn3 3'UTR firefly luciferase, 24 h. inhibition, % at 12.5 µM. 360,000 tested, 0.52% active. AID 588674;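 active = mean inhibition of at least 75% with every replicate also reaching 75%; inconclusive = mean inhibition at least 75% but some replicate below; inactive = mean inhibition below 75%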
Jurkat NFkB conf = inhibitors of the PMA/ionomycin-induced NF-kB reporter in Jurkat cells, retest. shares compounds with Jurkat NFkB inh. AID 435020. 2,700 tested, 27% active. inhibition, % at 4 µM. Jurkat NF-kB luciferase, 16 h;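 active = inhibition reaching about 45% at 4 µM in either replicate, limit read from the data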
Of the large screens only hits and unclear results are named; the others gave an inactive call (follow-up assays come after a bar, where shown).

N#CCc1ccc(C(=O)c2ccccc2)s1	none
CCc1c(C)nc(N)n2c(SCC(=O)N3CCCc4ccccc43)nnc12	none (no result: TAG inh)
O=C(NCc1ccccn1)C1COc2ccccc2O1 (stereo not drawn)	none
O=C(Nc1ccc(N2CCCC2)c(Cl)c1)c1ccco1	none (no result: TAG inh) | Jurkat NFkB conf inactive
Cc1cccc(CS(=O)(=O)c2ncc(Cl)c(C(=O)Nc3c(C)cccc3C)n2)c1	none (no result: TAG inh)
O=C(CCCC(=O)N(c1ccc2c(c1)OCCO2)C(C(=O)NC1CCCCC1)c1ccc(F)cc1)Nc1ccccn1 (stereo not drawn)	none (no result: TAG inh)
Cc1c(-c2nc(N)nc(Nc3ccccc3F)n2)oc2ccccc12	none (no result: TAG inh) | Jurkat NFkB conf inactive
CCOC(=O)c1c(C)[nH]c(C(=O)N/N=C/c2ccc(OC)c(OC)c2)c1C	Jurkat NFkB inh 55 (no result: TAG inh) | Jurkat NFkB conf inactive
CC1CCN(C(c2ccccc2)c2nnnn2C(C)(C)C)CC1 (stereo not drawn)	none
CC1Cc2cc(S(=O)(=O)N3CCN(c4ccc(Cl)cc4)CC3)ccc2N1C(=O)C1CC1 (stereo not drawn)	none (no result: TAG inh)
O=C(Nc1cccnc1)c1ccc(COc2cc(Cl)ccc2Cl)o1	Jurkat NFkB inh 57 | Jurkat NFkB conf inactive
COc1cc(C2N3CC4(C)CN2CC(C)(C3)C4)ccc1O (stereo not drawn)	none
COc1ccc(CCN2C(=O)C3C4C=CC(C3C2=O)C2C(=O)N(CCc3ccc(OC)c(OC)c3)C(=O)C42)cc1OC (stereo not drawn)	Jurkat NFkB inh 59 (no result: TAG inh) | Jurkat NFkB conf 56
Cc1ccc(C(=O)O/N=C(\N)c2ccccn2)cc1C	none
CC(=Nc1ccc(Br)cc1)c1sc2ccccc2c1O	none (no result: Shn3 inh set2) | Jurkat NFkB conf inactive
O=C(Nc1cccc(C(F)(F)F)c1)c1sc(Cl)nc1C(F)(F)F	Jurkat NFkB inh 97 (no result: TAG inh) | Jurkat NFkB conf 71
COc1ccc(N=C2C(=Nc3ccc(OC)cc3)N(c3ccc(N(C)C)cc3)C(=S)N2c2ccc(OC)cc2)cc1	aSyn 5UTR inh 99, Jurkat NFkB inh 70 (no result: TAG inh) | Jurkat NFkB conf inactive
CCOC(=O)Cn1c(=O)c2c(nc(Br)n2CC(=O)OCC)n(C)c1=O	none
O=C(NCCCN1CCCC1)c1ccc(CS(=O)(=O)c2ccc(Br)cc2)o1	none (no result: TAG inh)
COc1ccc(-c2cc(C(=O)Nc3cc(C)ccc3O)no2)cc1	Jurkat NFkB inh 62 (no result: TAG inh) | Jurkat NFkB conf inactive
Cc1ccc(NC(=O)/C(Cl)=C/c2ccccc2)cc1C	none | Jurkat NFkB conf inactive
COc1ccccc1/C(C)=N/NC(=O)c1nnn(-c2nonc2N)c1C(C)C	none (no result: TAG inh)
Cc1cc(C)cc(CN2C(=O)NC3(CCCCCC3)C2=O)c1	none (no result: TAG inh)
CCS(=O)(=O)c1ncc(Cl)c(C(=O)Nc2ccc(S(=O)(=O)N(C)c3ccccc3)cc2)n1	aSyn 5UTR inh 78, Jurkat NFkB inh 75, Shn3 inh set2 99 (no result: TAG inh) | Jurkat NFkB conf inactive
O=C(Nc1ccc(S(=O)(=O)N2CCCCC2)cc1)c1ccc(CN2CCOCC2)cc1	Jurkat NFkB inh 62 (no result: TAG inh) | Jurkat NFkB conf 61
CC(C)c1ccc(/C=N/Nc2ccc(C(=O)O)cc2)cc1	aSyn 5UTR inh 85, Jurkat NFkB inh 55 | Jurkat NFkB conf inactive
CN(C)c1ccc(N=Nc2ccc(S(N)(=O)=O)cc2)cc1	none (no result: TAG inh) | Jurkat NFkB conf inactive
COc1cc(C(=O)OCCc2cc3ccccc3c(=O)o2)cc(OC)c1OC	Jurkat NFkB inh 58 (no result: TAG inh, aSyn 5UTR inh) | Jurkat NFkB conf 58
O=C(Nc1ccc(F)cc1)c1nn(-c2ccccc2)c(=O)cc1Cl	none (no result: 697 NFkB inh, Jurkat NFkB inh)
CSc1nc(Oc2ccc3ccccc3c2)c2sccc2n1	aSyn 5UTR inh 82, Jurkat NFkB inh 64 | Jurkat NFkB conf inactive
Cc1ccc(S(=O)(=O)CCC(=O)OC2CC(C)OC2=O)cc1 (stereo not drawn)	none (no result: aSyn 5UTR inh) | Jurkat NFkB conf inactive
COc1cc2c(c(OC)c1OC)-c1ccc(OC)c(=O)cc1C(NC(C)=O)CC2 (stereo not drawn)	aSyn 5UTR inh 75, Jurkat NFkB inh 63 (no result: TAG inh) | Jurkat NFkB conf 60
c1ccc2c(c1)oc1c(Nc3ccc(CN4CCOCC4)cc3)ncnc12	none | Jurkat NFkB conf inactive
N#C/C(=C\c1ccccc1C(=O)O)c1nc2ccccc2[nH]1	none (no result: TAG inh)
COc1cccc(N2CCN(C(=O)/C=C/c3ccco3)CC2)c1	none
CC(C)NC(=O)N(O)C1N(C(C)C)C(=O)N(Cc2ccc3c(c2)OCO3)C1(C)C (stereo not drawn)	none
Cc1cc(C)c(NS(=O)(=O)c2cccc3cccnc23)c(C)c1	none
O=S1(=O)Nc2c(ccc3cccnc23)-c2ccccc21	Gli-Sufu antag 82, Jurkat NFkB inh 69, Shn3 inh set2 88 (no result: TAG inh) | Jurkat NFkB conf 54
Cc1nonc1OCCN1CCN(c2ccc([N+](=O)[O-])cc2)CC1	Jurkat NFkB inh 58 | Jurkat NFkB conf inactive
O=C(/C=C/c1ccc2c(c1)OCO2)Nc1nc2ccccc2s1	none (no result: TAG inh) | Jurkat NFkB conf inactive
CN1CCN(C(=O)c2ccccc2N(Cc2ccccc2)S(C)(=O)=O)CC1	none
O=C(Nc1ccccc1C(=O)O)c1ccc(NC(=O)C2CC2)cc1	none
Cc1nc(NC(=O)c2csc3ccccc23)sc1C	none (no result: TAG inh) | Jurkat NFkB conf inactive
CCN(CC)c1ccc(-c2nn3c(-c4n[nH]c5c4CCC5)nnc3s2)cc1	TAG inh 57, aSyn 5UTR inh 72, Jurkat NFkB inh 58 | Jurkat NFkB conf 54
COc1ccc(OC)c(/C=N/NC(=O)CC(=O)NCc2ccccc2)c1	none
COc1ccccc1-c1nnc(Nc2nc3c(OC)cccc3s2)o1	TAG inh 67, Gli-Sufu antag 89, aSyn 5UTR inh 81, Jurkat NFkB inh 88 | Jurkat NFkB conf inactive
CN(C)c1ccc(N=Nc2cccc(F)c2)cc1	none (no result: TAG inh) | Jurkat NFkB conf inactive
C(=N\Nc1nc2ccccc2s1)/c1ccccn1	Gli-Sufu antag 75, aSyn 5UTR inh 101, Jurkat NFkB inh 84 (no result: TAG inh, Shn3 inh set2) | Jurkat NFkB conf 73
CC1=NOC(=O)/C1=C\c1ccc(-c2cccc(Cl)c2)o1	none
Cc1ccc(O)c(NC(=O)c2cc(-c3ccccc3Cl)on2)c1	Jurkat NFkB inh 51 (no result: TAG inh) | Jurkat NFkB conf inactive
O=C1C=C(c2ccccc2)CO1	none (no result: 697 NFkB inh, aSyn 5UTR inh, Jurkat NFkB inh)
Cc1nc(-c2ccc(NC(=O)c3ccco3)cc2)cs1	aSyn 5UTR inh inconclusive, Jurkat NFkB inh 52 (no result: TAG inh) | Jurkat NFkB conf inactive
O=C(C[C@@H]1C[C@H]2c3cc(NC(=O)Nc4ccccc4F)ccc3O[C@H]2[C@H](CO)O1)NCC(F)(F)F	none (no result: 697 NFkB inh, Gli-Sufu antag, aSyn 5UTR inh, Jurkat NFkB inh)
CCOC(=O)c1sc(NC(=O)CSc2nc(-c3ccco3)cc(C(F)(F)F)n2)c(C#N)c1C	none (no result: TAG inh)
CN1CCN(c2ccc(-c3cccc(NC(=O)COc4ccc(Cl)cc4)c3)nn2)CC1	none | Jurkat NFkB conf inactive
Cc1ccc(COC(=O)c2cc([N+](=O)[O-])ccc2N2CCOCC2)cc1	aSyn 5UTR inh 68, Jurkat NFkB inh 63 (no result: Gli-Sufu antag) | Jurkat NFkB conf 52
CC1CCN(c2ncnc3c2cnn3-c2ccccc2)CC1	none | Jurkat NFkB conf inactive
Cc1ccc(-n2nnc(-c3cccnc3Cl)n2)cc1	none | Jurkat NFkB conf inactive
CC(=O)[C@H]1CC[C@H]2[C@@H]3CC=C4C[C@@H](OS(=O)(=O)O)CC[C@]4(C)[C@H]3CC[C@]12C	none (no result: 697 NFkB inh, aSyn 5UTR inh, Jurkat NFkB inh)
O=C(CC(c1ccccc1)c1ccccc1)Nc1ccc(O)cc1	none
O=C(Nc1ccc(F)cc1)c1ccc(CN2CCc3ccccc3C2)cc1	Jurkat NFkB inh 58 | Jurkat NFkB conf inactive

Screening data from PubChem BioAssay.
